# PubChem BioAssay
# Active and inactive are the calls of the source. Unless noted, how the calls were made is not given here.
# Columns and labels:
# [1] = tested on: Wnt5a (protein binding on small-molecule microarray); experiment: small molecules binding Wnt5a protein – biophysical, small-molecule microarray, 635/667 nm fluorescence, primary screen (AID 1142); details: 635 nm fluorescence, higher = more signal;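 further: fluorescence read at 667 nm with signal to noise per printed feature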
# [2] = ATP-based viability of Huh7 replicon cells – cell-based, CellTiter-Glo luminescence, basal, 48 h, cytotoxicity control for HCV replication inhibitor project, primary screen (AID 1143); details: higher = more signal, called active from +8 up or from −8 down;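 further: Huh7 hepatoma cells carrying a hepatitis C replication reporter with no stimulus; test concentration not given here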
# [3] = Pseudomonas biofilm growth suppression – PAO1 strain, BacTiter-Glo luminescence, LB-PBS, primary screen (AID 1144); details: P. aeruginosa PAO1 biofilm, 12 h, higher = more signal
# [4] = basal CRE-LacZ reporter activity in PC12 – cell-based, unstimulated, primary screen (AID 1145); details: no forskolin, luminescence, 4.5 h, higher = more signal, called active from +8 up or from −8 down
# [5] = forskolin-driven CRE-LacZ activity in PC12 – cell-based, CRE-LacZ reporter, forskolin-stimulated, primary screen (AID 1146); details: luminescence, 4.5 h, higher = more signal, called active from +8 up or from −8 down;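 further: PC12 cells with 6xCRE LacZ reporter stimulated by forskolin 10 µM; beta-galactosidase reporter signal reflecting CREB driven transcription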
# [6] = molecular target: Streptavidin (Streptomyces avidinii) (UniProt P22629); experiment: compounds binding control protein streptavidin – biophysical, small-molecule microarray, 635/667 nm fluorescence, artefact control for SMM compound annotation, primary screen (AID 1147); details: higher = more signal;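 further: signal reflects streptavidin binding to arrayed compounds as a control protein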
# Sequence of Streptavidin (Streptomyces avidinii) (P22629 whole entry, looked up): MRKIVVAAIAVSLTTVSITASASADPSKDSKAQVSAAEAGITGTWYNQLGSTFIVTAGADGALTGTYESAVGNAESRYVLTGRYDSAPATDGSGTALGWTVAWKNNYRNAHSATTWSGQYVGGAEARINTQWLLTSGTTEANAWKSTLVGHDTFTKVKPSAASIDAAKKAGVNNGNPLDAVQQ
# [7] = probe aInhba binding on compound microarray – biochemical, small-molecule microarray, 635/667 nm fluorescence, primary screen (AID 1148); details: higher = more signal;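 further: score merges 667nm spot fluorescence with signal-to-noise for antibody binding to printed compounds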
# Torsin-1A (Homo sapiens) [8] = molecular target: Torsin-1A (Homo sapiens) (UniProt O14656); experiment: TOR1A wild-type binding on microarray – cell lysate, small-molecule microarray, lysate, 635/667 nm, primary screen (AID 1149); details: COS7 hTOR1A-WT lysate, 635 nm fluorescence, higher = more signal
# Sequence of Torsin-1A (Homo sapiens) (O14656 whole entry, looked up): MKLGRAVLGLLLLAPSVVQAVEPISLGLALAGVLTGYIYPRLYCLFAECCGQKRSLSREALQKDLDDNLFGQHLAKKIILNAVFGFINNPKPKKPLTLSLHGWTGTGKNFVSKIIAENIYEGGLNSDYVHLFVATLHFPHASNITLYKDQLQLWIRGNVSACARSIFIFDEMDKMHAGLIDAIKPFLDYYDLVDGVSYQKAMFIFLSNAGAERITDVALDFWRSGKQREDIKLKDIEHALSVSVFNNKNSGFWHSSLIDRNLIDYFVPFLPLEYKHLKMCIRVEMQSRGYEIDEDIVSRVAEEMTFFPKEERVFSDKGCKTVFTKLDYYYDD
# Torsin-1A (Homo sapiens) [9] = molecular target: Torsin-1A (Homo sapiens) (UniProt O14656); experiment: torsin A mutant lysate binding on microarrays – cell lysate, small-molecule microarray, COS7 lysate, 635/667 nm fluorescence, primary screen (AID 1150); details: COS7 hTOR1A mutant lysate, 635 nm fluorescence, higher = more signal;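 further: score pools 667 nm emission and signal to noise measuring lysate protein binding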
# [10] = tested on: Sonic hedgehog protein (Shh); experiment: Sonic hedgehog microarray binding compounds – biochemical, small-molecule microarray, 635/667 nm fluorescence, primary screen (AID 1151); details: 635 nm fluorescence, higher = more signal;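 further: Shh protein binding to compounds spotted on small-molecule microarray slides; score combines spot fluorescence intensity with signal-to-noise across triplicate slides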
Structure (SMILES),composite z-score [1],z-score [2],z-score [3],z-score [4],z-score [5],composite z-score [6],composite z-score [7],composite z-score (Torsin-1A (Homo sapiens) [8]),composite z-score (Torsin-1A (Homo sapiens) [9]),composite z-score [10]
C=C(COC)/C(=C/C[C@@H](OC(C)=O)c1ccc(OCCO)cc1)c1cnc2ccccc2c1,0.837,-2.22 (inactive),-0.826 (inactive),3.77 (inactive),-0.861 (inactive),1.36,-0.0403,-0.148,0.647,1.75
C=CCC(OC(C)=O)[C@@H]1[C@@H](N(Cc2ccc(-c3cccc(C(F)(F)F)c3)o2)C(=O)c2ccc(C)cc2)c2cc(OCCCO)ccc2N1C(=O)Cc1ccc2ccccc2c1 (stereo not given in full),-0.125,-0.0329 (inactive),-0.568 (inactive),-1.1 (inactive),-0.0977 (inactive),-0.269,-0.024,-0.563,-0.702,0.223
O=C1N[C@@H](Cc2ccccc2)C(=O)N2[C@@H]1C[C@@H](C(=O)O)[C@H]2c1cccc(OCCO)c1,0.0465,-0.333 (inactive),-0.965 (inactive),0.692 (inactive),0.321 (inactive),0.0555,-0.128,1.14,0.719,1.77
CCCCCN1CC=CC23O[C@@H]4C=CCCOC(=O)C4[C@H]2C(=O)N(CCCCCO)[C@@H]3C1=O (stereo not given in full),-0.619,0.477 (inactive),-0.978 (inactive),-0.895 (inactive),-0.443 (inactive),-0.729,-0.157,1.82,0.843,0.225
C=CCN1C(=O)[C@]2(O[C@H](CCn3cc([C@H](O)c4ccccc4)nn3)[C@@H]([Si](C)(C)c3ccc(OC)cc3)[C@@H]2C)c2ccccc21,-0.336,-3.87 (inactive),-0.151 (inactive),2.23 (inactive),-0.979 (inactive),-0.957,-0.203,-0.704,-0.73,0.238
COC(=O)[C@@]1(Cc2ccc(OC)cc2)[C@H]2c3cc(C(=O)N4CCCC4)n(Cc4ccc(C)c(F)c4F)c3C[C@H]2CN1C(=O)c1ccccc1,0.634,-2.92 (inactive),0.605 (inactive),-1.15 (inactive),-0.572 (inactive),1.81,0.289,-0.429,0.839,-0.746
C=CC(=C)[C@H]1Oc2ccccc2S(=O)(=O)N2CCC[C@@H]12,0.0964,-4.18 (inactive),1.16 (inactive),0.483 (inactive),0.133 (inactive),0.331,-0.0332,-1.02,-1.06,0.0906
C=CCNC(=O)[C@H]1[C@@H]2C(=O)O[C@@H](c3ccccc3)[C@@H](c3ccccc3)N2[C@@H](c2ccccc2OCCO)[C@]12C(=O)Nc1ccc(C#CCC(C(=O)OC)C(=O)OC)cc12,0.761,-3.8 (inactive),0.608 (inactive),-0.0784 (inactive),0.876 (inactive),0.999,0.277,0.954,1.06,1.84
COC(=O)C[C@H]1O[C@]2(C(=O)N(C)c3ccccc32)[C@@H](C)[C@@H]1[Si](C)(C)F,0.56,-1.18 (inactive),-0.852 (inactive),1.03 (inactive),-0.383 (inactive),0.454,0.0301,0.142,0.164,1.79
COc1ccccc1CN1C(=O)c2ccccc2[C@@]2(Cc3ccccc3N(CC(C)C)C2=O)[C@@H]1c1ccc(CO)cc1,-0.37,0.332 (inactive),0.8 (inactive),-0.412 (inactive),0.462 (inactive),-0.551,0.027,-0.913,-0.0676,-0.452
COC(=O)[C@@]1(Cc2ccc(F)cc2)[C@H]2c3cc(C(=O)N(C)C)n(Cc4ccccc4)c3C[C@H]2CN1C(=O)c1ccccc1,0.198,-2.67 (inactive),-0.22 (inactive),-0.379 (inactive),1.42 (inactive),1.16,0.218,-0.243,0.099,0.0292
CCCCN1CC=CC23O[C@@H]4C=CCCOC(=O)C4[C@H]2C(=O)N(CCCCCCO)[C@@H]3C1=O (stereo not given in full),-0.767,0.311 (inactive),0.844 (inactive),0.333 (inactive),-0.199 (inactive),-0.564,-0.208,-1.22,-1.23,1.65
COc1cc(NN2C(C(O)c3ccco3)C=CC3C(=O)N(c4ccccc4)C(=O)C32)cc(OC)c1OC (stereo not given),-0.286,-2.49 (inactive),-0.225 (inactive),0.0501 (inactive),-0.462 (inactive),0.0123,-0.153,-0.967,0.594,0.179
O=C(c1ccccc1)N1C(=O)[C@@]2(Cc3ccccc31)N=C(c1ccc(OCCCO)cc1)O[C@H]2c1ccccc1,0.54,-4.44 (inactive),0.849 (inactive),1.11 (inactive),1.28 (inactive),0.353,0.346,0.388,1.01,1.27
COC(=O)[C@]1(CCC(=O)OC(C)(C)C)N=C(c2ccc(OCCCO)cc2)O[C@@H]1c1ccccc1CN=[N+]=[N-],0.714,-4.56 (inactive),0.283 (inactive),1.77 (inactive),-0.955 (inactive),0.0874,0.24,-0.351,-0.0282,0.712
OCCCC1=CC(c2cccs2)N(Cc2cc3c(cc2Br)OCO3)CC1 (stereo not given),-0.094,-1.18 (inactive),-0.137 (inactive),0.0563 (inactive),-0.056 (inactive),-0.0072,-0.024,0.155,0.396,1.4
CCCC[C@H]1OB(O)C[C@H]2C1=C(COC)Cn1c(=O)n(-c3ccccc3)c(=O)n12,0.0162,0.0344 (inactive),-0.549 (inactive),-0.327 (inactive),0.124 (inactive),-0.333,-0.182,0.0681,0.0861,0.948
COC(=O)[C@@]1(Cc2ccc(F)cc2)[C@H]2c3cc(C(=O)N4CCCC4)n(Cc4ccc(S(C)(=O)=O)cc4)c3C[C@H]2CN1C(=O)c1ccccc1,0.196,-1.71 (inactive),0.53 (inactive),0.39 (inactive),0.363 (inactive),1.19,0.864,0.181,0.861,-0.716
COC(=O)[C@@]1(Cc2ccccc2)[C@H]2c3cc(C(=O)N4CCCC4)n(Cc4ccc(S(C)(=O)=O)cc4)c3C[C@H]2CN1C(=O)c1ccccc1,-0.0831,-1.22 (inactive),0.779 (inactive),0.959 (inactive),0.266 (inactive),2.21,0.401,0.758,0.81,-0.344
C=C(COC)C(=O)CC[C@@H](OC(C)=O)c1ccc(CO)o1,0.111,0.622 (inactive),-0.238 (inactive),0.363 (inactive),0.283 (inactive),-0.374,0.138,0.463,1.06,2.14
COC(=O)[C@@]1(Cc2ccc(OC)cc2)[C@H]2c3cc(C(=O)N(C)C)n(Cc4ccc(S(C)(=O)=O)cc4)c3C[C@H]2CN1C(=O)c1ccccc1,-0.0427,-2.9 (inactive),-1.05 (inactive),-1.14 (inactive),-1.33 (inactive),1.24,0.431,2.24,1.29,-0.599
COCCOC(=O)N1C(=O)[C@@]2(c3cc(C#CCC(C(=O)OC)C(=O)OC)ccc31)[C@H](c1ccccc1OCCO)N1[C@H](c3ccccc3)[C@H](c3ccccc3)OC(=O)[C@H]1[C@@H]2C(=O)N1CCN(c2ncccn2)CC1,0.621,-4.45 (inactive),-1.09 (inactive),-0.479 (inactive),1.7 (inactive),0.635,0.0384,1.01,1.19,1.89
O=C1C[C@]2(c3ccc([N+](=O)[O-])cc3)C(=O)N(CC(F)(F)F)c3cc(CO)ccc3[C@H]2N1C1CCCCC1,-0.446,0.465 (inactive),1.43 (inactive),-0.412 (inactive),-0.496 (inactive),-0.463,-0.0598,-0.628,-0.611,-0.444
CCOC(=O)C1=CC[C@@H](c2ccccc2)N(S(=O)(=O)c2ccc(C)cc2)[C@H]1c1ccccc1C,0.572,-2.81 (inactive),-0.953 (inactive),0.0707 (inactive),0.285 (inactive),1.05,-0.15,0.339,0.581,-0.19
COCCCNC(=O)[C@]1(CCC(=O)OC(C)(C)C)N=C(c2ccc(OCCCO)cc2)O[C@@H]1c1ccccc1CN=[N+]=[N-],0.297,0.107 (inactive),-0.514 (inactive),-0.459 (inactive),-1.18 (inactive),1.24,0.287,1.64,1.58,0.233
CCCC[C@@H]1C[C@H]1[C@@H](NC(=O)c1ccco1)c1ccc(-c2ccccc2)cc1,-0.0076,-2.51 (inactive),0.0577 (inactive),0.766 (inactive),0.576 (inactive),0.483,0.033,0.618,0.952,-0.308
CC1(C)C2C=C(C(O)C3C=CC4C(=O)NC(=O)C4N3Nc3ccc(Cl)cc3Cl)C[C@@H]1C2 (stereo not given in full),0.696,-2.39 (inactive),-0.418 (inactive),1.19 (inactive),-0.0073 (inactive),0.961,0.0236,-0.0995,1.09,-0.193
